# According to PubChem BioAssay:
# Active and inactive are the calls of the source. Unless noted, the rule behind the calls is not given here.
# How the values were obtained:
# [1] = test system: Wnt5a (protein binding on small-molecule microarray); assay: Wnt5a binders on small-molecule microarray, primary screen, biophysical, 635/667 nm fluorescence (AID 1142); settings: 635 nm fluorescence, higher = more signal;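 note: fluorescence read at 667 nm with signal to noise per printed feature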
# [2] = cell viability in Huh7 cells, primary screen, cytotoxicity control for HCV replication inhibitor project, CellTiter-Glo luminescence, basal, 48 h (AID 1143); settings: Huh7 HCV replicon, higher = more signal, called active from +8 up or from −8 down;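 note: Huh7 hepatoma cells carrying a hepatitis C replication reporter with no stimulus; test concentration not given here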
# [3] = P. aeruginosa biofilm formation inhibitors, primary screen, PAO1 strain, BacTiter-Glo luminescence, LB-PBS (AID 1144); settings: 12 h, higher = more signal
# [4] = CREB reporter modulators without forskolin, primary screen, cell-based, PC12, CRE-LacZ reporter, unstimulated (AID 1145); settings: no forskolin, luminescence, 4.5 h, higher = more signal, called active from +8 up or from −8 down
# [5] = CREB reporter modulators under forskolin, primary screen, cell-based, PC12, CRE-LacZ reporter, forskolin-stimulated (AID 1146); settings: luminescence, 4.5 h, higher = more signal, called active from +8 up or from −8 down;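 note: PC12 cells with 6xCRE LacZ reporter stimulated by forskolin 10 µM; beta-galactosidase reporter signal reflecting CREB driven transcription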
# [6] = target: Streptavidin (Streptomyces avidinii) (UniProt P22629); assay: streptavidin binders on small-molecule microarray, primary screen, artefact control for SMM compound annotation, biophysical, 635/667 nm fluorescence (AID 1147); settings: streptavidin binding, higher = more signal;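 note: signal reflects streptavidin binding to arrayed compounds as a control protein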
# [7] = small-molecule binders of probe aInhba, primary screen, biochemical, small-molecule microarray, 635/667 nm fluorescence (AID 1148); settings: higher = more signal;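 note: score merges 667nm spot fluorescence with signal-to-noise for antibody binding to printed compounds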
# Torsin-1A (Homo sapiens) [8] = target: Torsin-1A (Homo sapiens) (UniProt O14656); assay: torsin A binders from cell lysate, primary screen, small-molecule microarray, wild-type, 635/667 nm (AID 1149); settings: COS7 hTOR1A-WT lysate, 635 nm fluorescence, higher = more signal
# Torsin-1A (Homo sapiens) [9] = target: Torsin-1A (Homo sapiens) (UniProt O14656); assay: small-molecule binders of mutant TOR1A in lysate, primary screen, cell lysate, small-molecule microarray, COS7 lysate, 635/667 nm fluorescence (AID 1150); settings: COS7 hTOR1A mutant lysate, 635 nm fluorescence, higher = more signal;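 note: score pools 667 nm emission and signal to noise measuring lysate protein binding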
# [10] = test system: Sonic hedgehog protein (Shh); assay: small-molecule binders of Shh protein, primary screen, biochemical, small-molecule microarray, 635/667 nm fluorescence (AID 1151); settings: small-molecule microarray binding, 635 nm fluorescence; higher = more signal;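 note: Shh protein binding to compounds spotted on small-molecule microarray slides; score combines spot fluorescence intensity with signal-to-noise across triplicate slides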
# [11] = E. coli DRC41 culture turbidity changes, primary screen, E. coli filamentation inducer project, strain DRC41, OD650, 48 h (AID 1152);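 note: E. coli MC1000 strain DRC41 lacking acrAB efflux pump and sulA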; settings: E. coli DRC41 (acrAB sulA), higher = more signal, called active from +8 up or from −8 down
# [12] = small-molecule binders of probe aLefty1, primary screen, biochemical, small-molecule microarray, 635/667 nm fluorescence (AID 1153); settings: higher = more signal;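 note: score merges spot fluorescence with signal-to-noise ratio from the scanned slide images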
# [13] = PSAC antagonists in infected red cells, primary screen, cell-based, P. falciparum Indochina, OD700, 1 h (AID 1154); settings: P. falciparum Indochina infected RBC osmotic lysis, higher = more signal, called active from +8 up or from −8 down
# [14] = PSAC antagonists in infected red cells, primary screen, cell-based, P. falciparum Indochina, OD700, 2 h (AID 1155);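 note: lysis reports solute entry through the parasite surface anion channel PSAC; channel blockers reduce lysis of infected cells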; settings: P. falciparum Indochina infected erythrocytes, osmotic lysis OD700; higher = more signal, called active from +8 up or from −8 down
# [15] = osmotic lysis modulators in infected erythrocytes, primary screen, PSAC antagonist project, cell-based, P. falciparum Indochina, OD700, 3 h (AID 1156); settings: higher = more signal, called active from +8 up or from −8 down
# [16] = PSAC antagonists in infected red cells, primary screen, cell-based, P. falciparum Indochina, OD700, 18 h (AID 1157); settings: P. falciparum Indochina infected erythrocytes, osmotic lysis OD700, 18 h; higher = more signal, called active from +8 up or from −8 down
# [17] = modulators of S6 phosphorylation in cells, primary screen, cell-based, A549, cytoblot, luminescence, serum-stimulated (AID 1158); settings: A549 phospho-S6 cytoblot, 5 h, higher = more signal;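 note: serum-stimulated A549 lung adenocarcinoma cells; signal is phosphorylated S6 detected by cytoblot immunostaining with HRP secondary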
# [18] = target: NADPH oxidase 2 (Homo sapiens) (UniProt P04839); assay: NOX2-dependent H2O2 signal modulators, primary screen, NOX inhibitor project, cell-based, HEK293-NOX2, PMA-stimulated, Amplex Red fluorescence (AID 1159); settings: 45 min, higher = more signal, called active from +8 up or from −8 down; note: test concentration not given here
# [19] = target: NADPH oxidase 4 (Homo sapiens) (UniProt Q9NPH5); assay: NOX4-dependent H2O2 signal modulators, primary screen, NOX inhibitor project, cell-based, HEK293-NOX4, tetracycline-induced, Amplex Red fluorescence (AID 1160); settings: 45 min, higher = more signal, called active from +8 up or from −8 down
# [20] = target: NADPH oxidase 5 (Homo sapiens) (UniProt Q96PH1); assay: NOX5-dependent H2O2 signal modulators, primary screen, NOX inhibitor project, cell-based, HEK293-NOX5, Amplex Red fluorescence (AID 1161); settings: HEK293-NOX5, ionomycin, 45 min, higher = more signal
# Sequence of NADPH oxidase 5 (Homo sapiens) (Q96PH1 whole entry, looked up): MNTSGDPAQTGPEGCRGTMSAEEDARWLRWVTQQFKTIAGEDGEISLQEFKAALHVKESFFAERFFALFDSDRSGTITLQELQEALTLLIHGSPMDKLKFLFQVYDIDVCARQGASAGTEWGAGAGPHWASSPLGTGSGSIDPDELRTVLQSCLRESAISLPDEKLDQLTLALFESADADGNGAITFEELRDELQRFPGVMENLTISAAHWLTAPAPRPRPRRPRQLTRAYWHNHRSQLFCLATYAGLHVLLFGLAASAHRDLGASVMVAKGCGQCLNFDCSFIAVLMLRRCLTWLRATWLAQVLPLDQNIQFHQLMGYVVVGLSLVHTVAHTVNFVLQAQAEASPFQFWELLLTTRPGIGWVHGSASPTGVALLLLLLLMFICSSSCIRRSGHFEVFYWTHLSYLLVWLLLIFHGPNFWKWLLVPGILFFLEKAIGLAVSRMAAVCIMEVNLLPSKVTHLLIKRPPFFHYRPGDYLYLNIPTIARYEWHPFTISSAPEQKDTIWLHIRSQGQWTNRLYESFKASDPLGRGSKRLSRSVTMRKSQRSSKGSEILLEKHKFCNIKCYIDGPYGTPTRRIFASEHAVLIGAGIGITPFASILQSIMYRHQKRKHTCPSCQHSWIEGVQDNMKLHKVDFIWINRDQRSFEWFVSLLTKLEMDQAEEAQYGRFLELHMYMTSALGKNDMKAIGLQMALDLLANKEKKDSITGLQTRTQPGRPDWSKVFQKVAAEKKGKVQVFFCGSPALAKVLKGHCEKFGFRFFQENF
# Sequence of NADPH oxidase 4 (Homo sapiens) (Q9NPH5 whole entry, looked up): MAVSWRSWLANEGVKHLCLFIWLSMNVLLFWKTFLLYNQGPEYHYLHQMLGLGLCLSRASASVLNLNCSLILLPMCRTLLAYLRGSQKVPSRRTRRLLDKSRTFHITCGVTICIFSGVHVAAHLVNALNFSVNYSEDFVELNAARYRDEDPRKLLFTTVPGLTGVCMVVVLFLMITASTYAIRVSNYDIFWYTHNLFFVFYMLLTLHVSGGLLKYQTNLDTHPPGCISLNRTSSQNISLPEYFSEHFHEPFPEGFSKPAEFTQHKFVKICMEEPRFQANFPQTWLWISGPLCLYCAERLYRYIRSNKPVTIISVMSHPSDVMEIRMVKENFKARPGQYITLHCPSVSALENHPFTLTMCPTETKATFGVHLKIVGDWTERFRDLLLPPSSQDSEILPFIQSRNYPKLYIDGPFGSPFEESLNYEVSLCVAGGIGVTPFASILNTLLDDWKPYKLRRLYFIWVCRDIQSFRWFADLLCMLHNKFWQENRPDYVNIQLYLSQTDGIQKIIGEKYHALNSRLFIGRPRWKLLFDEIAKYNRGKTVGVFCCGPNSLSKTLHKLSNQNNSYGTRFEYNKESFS
# Sequence of NADPH oxidase 2 (Homo sapiens) (P04839 whole entry, looked up): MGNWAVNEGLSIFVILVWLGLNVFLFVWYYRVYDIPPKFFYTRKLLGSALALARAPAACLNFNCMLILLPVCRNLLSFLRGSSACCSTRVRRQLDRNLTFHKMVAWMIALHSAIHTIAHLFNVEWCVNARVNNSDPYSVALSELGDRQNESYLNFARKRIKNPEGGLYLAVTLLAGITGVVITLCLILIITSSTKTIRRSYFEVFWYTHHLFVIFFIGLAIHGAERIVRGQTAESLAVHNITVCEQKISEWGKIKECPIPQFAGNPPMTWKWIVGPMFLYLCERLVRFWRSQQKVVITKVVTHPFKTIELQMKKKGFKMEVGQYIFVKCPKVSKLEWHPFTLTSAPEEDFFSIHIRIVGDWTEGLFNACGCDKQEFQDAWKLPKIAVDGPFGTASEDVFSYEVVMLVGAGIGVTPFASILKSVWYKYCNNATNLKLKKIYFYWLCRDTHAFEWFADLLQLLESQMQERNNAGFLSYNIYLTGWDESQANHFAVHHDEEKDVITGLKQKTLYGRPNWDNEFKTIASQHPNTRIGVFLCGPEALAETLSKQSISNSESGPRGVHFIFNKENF
# Sequence of Torsin-1A (Homo sapiens) (O14656 whole entry, looked up): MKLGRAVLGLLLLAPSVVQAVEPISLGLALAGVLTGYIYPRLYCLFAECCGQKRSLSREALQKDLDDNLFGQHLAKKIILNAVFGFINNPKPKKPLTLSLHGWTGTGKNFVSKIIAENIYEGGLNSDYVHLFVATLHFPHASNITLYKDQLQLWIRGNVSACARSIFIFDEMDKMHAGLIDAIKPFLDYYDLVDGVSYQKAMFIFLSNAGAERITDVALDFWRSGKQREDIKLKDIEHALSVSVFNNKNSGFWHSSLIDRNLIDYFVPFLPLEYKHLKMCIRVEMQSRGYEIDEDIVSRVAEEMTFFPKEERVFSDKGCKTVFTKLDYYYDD
# Sequence of Streptavidin (Streptomyces avidinii) (P22629 whole entry, looked up): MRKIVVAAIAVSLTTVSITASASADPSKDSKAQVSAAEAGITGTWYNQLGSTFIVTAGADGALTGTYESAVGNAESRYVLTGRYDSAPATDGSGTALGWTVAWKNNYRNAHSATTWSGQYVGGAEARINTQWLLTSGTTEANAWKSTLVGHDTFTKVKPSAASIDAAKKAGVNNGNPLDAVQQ
SMILES,composite z-score [1],z-score [2],z-score [3],z-score [4],z-score [5],composite z-score [6],composite z-score [7],composite z-score (Torsin-1A (Homo sapiens) [8]),composite z-score (Torsin-1A (Homo sapiens) [9]),composite z-score [10],z-score [11],composite z-score [12],z-score [13],z-score [14],z-score [15],z-score [16],z-score [17],z-score [18],z-score [19],z-score [20]
CC(C)CON=C1[C@H]2CCn3c(=O)n(C)c(=O)n3[C@H]2[C@H](O)[C@@H]2O[C@H]12,0.0208,0.736 (inactive),-0.279 (inactive),0.252 (inactive),-0.28 (inactive),0.212,-0.0405,0.558,-0.0543,0.637,-0.0031 (inactive),-0.0559,-0.399 (inactive),-0.165 (inactive),-0.607 (inactive),-0.162 (inactive),-0.445,-0.5 (inactive),0.0343 (inactive),-0.0469
O=C1C=C[C@@H](O)[C@@H]2[C@@H]3C(=O)N(C4CCCCC4)C(=O)[C@@H]3CC[C@@H]12,0.474,-2.62 (inactive),0.411 (inactive),0.25 (inactive),0.915 (inactive),-0.748,0.177,0.54,0.595,0.781,-0.188 (inactive),-0.0501,0.0831 (inactive),-0.0709 (inactive),-0.446 (inactive),0.0822 (inactive),-0.493,0.33 (inactive),0.563 (inactive),-0.266
CCOC(=O)CCN1C(=O)[C@H]2[C@H]3[C@H](O)[C@H](O)CC(=NO[C@@H]4O[C@H](CO)[C@@H](O)[C@H](O)[C@H]4O)[C@H]3CC[C@H]2C1=O,-0.167,0.38 (inactive),0.132 (inactive),0.241 (inactive),0.497 (inactive),-0.0432,-0.05,0.629,0.307,0.493,0.131 (inactive),0.493,-0.266 (inactive),-0.163 (inactive),-0.788 (inactive),-0.0643 (inactive),0.199,0.444 (inactive),0.451 (inactive),-0.9
O=C1C[C@H](c2ccccc2)[C@H](c2ccc(Br)cc2)O1,0.0974,-1.52 (inactive),-1.42 (inactive),0.375 (inactive),-0.0385 (inactive),0.521,-0.128,-0.0753,-0.022,0.212,-1.16 (inactive),-0.464,-0.142 (inactive),-1.13 (inactive),-0.0291 (inactive),-1.6 (inactive),1.61,0.146 (inactive),-0.255 (inactive),-0.446
